Results filed as inconclusive are left out. A number with no mark means an inactive call. The source made the active and inactive calls. Calls follow the shape of the dose curve; as a rule, active = well fitted inhibition curve with a large enough effect; inconclusive = small, poorly fitted or top-dose-only effect; inactive = no such curve, though single readings can be large or run the other way.
Experiment: Acumen qHTS Assay for Inhibitors of the mTORC1 Signaling Pathway in WT MEF Cells: Hit Validation; also: nearly all actives have a fitted effect of over 60% in size;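 as to activity change, negative = inhibition: phospho-rpS6 Ser235/236 immunofluorescence normalised to propidium iodide cell stain; percent of cells above a cutoff set by 7.5 nM rapamycin treated wells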
Conditions: Acumen imaging; series mostly up to 37.3 µM; activity change, negative = inhibition: at the top concentration
How it was run: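 Read-out is immunofluorescent phospho-rpS6 (Ser235/236) normalised to PI-stained cell number, reported as % active cells using a 7.5 nM rapamycin threshold. Cells: WT or Tsc2-/-, p53-/- MEFs, compound-exposed 24 h at 37C; PI count also tracks viability.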
Potency is read from the fitted curve at half-maximal effect.

Point of comparison: `COc1ccc(N(C)C(=O)c2cc(S(=O)(=O)N3CCc4ccccc43)cn2C)c(OC)c1`, “activity change, negative = inhibition” value 31.5%. Against it:
- CCOC(=O)c1ccc(N2C(=O)c3n[nH]c(C)c3C2c2cccc(Br)c2)cc1 (stereo not given) — lower, -26.9%
- Cn1nc(-c2ccc(OCC(=O)Nc3ccc(Cl)cc3)cc2)c2ccccc2c1=O — lower, -23.6%
- Cc1ccc(NC(=O)Cn2cc(C(=O)C3CCCCC3)c3ccccc32)cc1 — higher, 43%
- O=C(Nc1cccc(NC(=O)c2ccccc2Cl)c1)c1cccc(Br)c1 — lower, 9.16%
- O=C(COc1ccc(F)cc1)Nc1ccc(Cl)c(-c2nc3ccccc3[nH]2)c1 — lower, 8.46%
- COc1ccc(OCc2nc3c4c(-c5ccccc5)c(-c5ccccc5)oc4ncn3n2)cc1 — lower, 2.29%
- Cc1ccc(C(=O)c2cn(CC(=O)NCc3ccccc3Cl)c3nc(C)ccc3c2=O)cc1 — higher, 42.2%
- Cc1c(C2=CCN(S(=O)(=O)c3ccc(Br)cc3)CC2)c2ccccc2n1CC(=O)N1CCCC1 — lower, 1.53%
- COc1ccc(NC(=O)C(NC(=O)/C=C\c2ccc3c(c2)OCO3)c2ccccc2)cc1 (stereo not given) — lower, -25.3%
- Cc1ccc(S(=O)(=O)c2nnn3c2nc(NCc2cccs2)c2sccc23)cc1 — lower, 1.95%
- COc1ccc(Cl)cc1NC(=O)CSc1nc(-c2ccco2)cc(C(F)(F)F)n1 — lower, 1.41%
- CCN1C(=O)c2ccccc2Sc2ccc(NC(=O)Cc3ccc(OC)cc3)cc21 — lower, 2.8%
- COc1ccc(-c2nc(C)c(CCNC(=O)c3ccccc3Br)s2)cc1OC — lower, 24.3%
- O=S(=O)(c1ccccc1)n1nc(-c2ccc(Cl)cc2)nc1NCc1ccccc1 — lower, -20.8%
- COc1cc(NC(=O)CSc2ccc(-c3ccccn3)nn2)cc(OC)c1 — lower, -20.3%
- CCOc1cc(C2CC(=O)Nc3cc4c(cc32)OCCO4)ccc1O (stereo not given) — lower, 28.2%
- CC(CNC(=O)c1ccc(Nc2nc3ccccc3n3nnnc23)cc1)c1ccccc1 (stereo not given) — higher, 65.1%
- COc1ccc(CCCc2nnc(SCC(=O)Nc3ccc(OC)cc3)o2)cc1 — lower, 9.53%
- CCOC(=O)c1ccc(N2C(=O)c3n[nH]c(-c4cccs4)c3C2c2cccc(F)c2)cc1 (stereo not given) — lower, -12.8%
- Cc1nn(C(C)C(=O)NC2CCC(C)CC2)c(=O)c2c1sc1ccccc12 (stereo not given) — lower, 1.53%
- Cc1ccc(NC(=O)Nc2cccs2)c(C)c1 — lower, 12.2%
- O=C(CS(=O)(=O)c1cccc2nsnc12)NCc1ccc(Cl)cc1 — higher, 44.4%
- COc1ccc(-c2noc(CSc3nc(N)cc(=O)[nH]3)n2)cc1 — lower, -13.5%
- O=C(Nc1ccc(Cl)cc1)C1CCC(CNS(=O)(=O)c2ccc(Br)s2)CC1 (stereo not given) — lower, -8.29%
- NC(=O)c1ccc(-c2nc(-c3ccc4c(c3)OCO4)c(-c3ccccn3)[nH]2)cc1 — lower, 15.3%
- O=C(/C=C/c1ccco1)Nc1ccc(Cl)c(-c2nc3cc(Cl)ccc3o2)c1 — lower, -7.63%
- Cc1cc(C)cc(C(=O)Nc2ccc(-c3nc4ncccc4o3)cc2)c1 — lower, -13.1%
- Cc1nn(CC(=O)N2CCN(c3ccccc3F)CC2)c(=O)c2cccn12 — lower, 26.1%
- CCOC(=O)C1CCN(C(=O)CSc2c3c(nc4ccc(Cl)cc24)CCCC3)CC1 — lower, -12.9%
- Cc1ccc(C(=O)CC2(O)C(=O)N(Cc3ccccc3)c3ccc(Br)cc32)cc1 (stereo not given) — lower, 0.517%
- COc1ccc(C(=O)N2CCN(C(=O)COc3ccc(Br)cc3)CC2)cc1OC — lower, 3.49%
- CC(C)Oc1ccc(CNC(=O)c2ccc3nc(SCc4ccc(F)cc4)n(C)c3c2)cc1 — lower, 1.09%

For `CCOC(=O)Cn1c(=O)c2c(nc(N3CCOCC3)n2Cc2ccccc2)n(C)c1=O`, the Potency was 4.14 µM (active).
In the case of `Cc1ccc(Nc2nc(C(N)=O)c(NC(=O)c3ccccc3Br)s2)cc1`, the Potency was 3.69 µM (active).
In the case of `COc1cccc(-c2nnc3sc(CN4CCCCC4)cn23)c1`, the Potency was 1.65 µM (active).
In the case of `CCN(CC)CCOC(=O)c1ccc(NC(=O)c2nn(-c3ccc(C)cc3)c(=O)c3c2c2ccccc2n3C)cc1`, the Potency was 1.17 µM (active).
In the case of `CC(C)S(=O)(=O)c1oc(-c2cccs2)nc1S(=O)(=O)c1ccc(F)cc1`, the Potency was 0.826 µM (active).
In the case of `COC(=O)c1c(C)oc2ccc(N(C(=O)c3ccncc3)S(=O)(=O)c3ccc(OC)cc3)cc12`, the Potency was 4.14 µM (active).
With `CC(=O)Nc1cccc(NC(=O)C(=O)NCCc2sc(-c3ccccc3)nc2C)c1` the Potency was 7.36 µM (active).
